Screens deposited in PubChem BioAssay by National Center for Advancing Translational Sciences (NCATS).
Most compounds without a hit are left out; they make up all but 12% or so of the library.
NS1 inh: inhibitors of influenza NS1 protein function; Potency, µM (highest dose often 46.1 µM), without a hit: at the top dose activity, positive = more growth; 270,000 tested, 0.4% active; AID 2326; calls by dose curve; note: actives are rising curves; nearly all actives have a fitted effect of over 50% in size
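OD600 was taken as the measure of yeast growth restored by compound in an NS1-expressing S. cerevisiae strain. Cells had been washed out of glucose medium and diluted 1:100 into galactose -URA medium, pH 6.0.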
SARS PLP yeast: SARS-CoV PLP inhibition in yeast; 330,000 tested, 0.19% active; Potency, µM (titrated, usually from 32.9 µM), inactives show top-dose activity, positive = growth rescue, hits mostly activators; S. cerevisiae expressing SARS-CoV PLpro, growth rescue; AID 485353; calls by dose curve; note: 0% is about no effect; nearly all actives have a fitted effect of over 55% in size
HCV inhibitor: blocks hepatitis C virus; Huh7.5.1 HCVcc-Cre infection, luciferase reporter, 44 h; Potency, µM (titrated, usually from 41.8 µM), for inactives: at the highest dose activity change, negative = inhibition, hits mostly inhibitors; 340,000 tested, 3.4% active; note: % is set by controls: 0 for no effect and ±100 for the full control effect
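Cells seeded at 1,000/well and cultured 4 h, then compounds added followed by HCVcc-Cre virus (~0.5 moi). After 44 h further culture, luciferase substrate was added, plates held 15 min at room temperature, and luminescence read for 15 sec.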
AMA1 RON2 block: disrupts binding of P. falciparum AMA1 to RON2; Potency, µM (series often up to 58.2 µM), for inactives: at the highest dose activity change, negative = inhibition, actives largely listed as inhibitors; 360,000 tested, 0.2% active; AID 720542; AlphaScreen AMA1-biotinylated RON2 peptide binding;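 note: 0% = vehicle wells and -100% = peptide control; nearly all actives have a fitted effect of over 45% in size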
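AMA1 (3D7) with his tag at 25 nM final met compounds first, then biotinylated RON2 peptide at 25 nM; detection used donor plus acceptor beads, 10 µg/mL apiece, read by AlphaScreen after 30 min at room temperature.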
Pf growth 96h: P. falciparum growth inhibition at 96 hours; 320,000 tested, 6.9% active; AID 504834; P. falciparum luciferase reporter growth, 96 h; Potency, µM (highest dose often 28.7 µM), for the others: top-dose activity change, negative = inhibition, actives largely listed as inhibitors; note: % is set by controls: 0 for no effect and ±100 for the full control effect
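96 h incubation, 37 C, 5% CO2, of luciferase-reporter P. falciparum-infected RBCs (2% hematocrit, 0.05% parasitemia final) with test compounds; endpoint luminescence.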
Pf growth 48h: inhibits P. falciparum growth in the first generation, 48 h. 310,000 tested, 5.9% active. Potency, µM (doses to about 28.7 µM), inactives show at the top dose activity change, negative = inhibition, hits mostly inhibitors. AID 504832. P. falciparum luciferase growth in erythrocytes, 48 h; note: % is set by controls: 0 for no effect and ±100 for the full control effect
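Firefly luciferase activity from engineered P. falciparum reports growth; inhibitors lower the luminescent signal. Cultures contained 2% hematocrit erythrocytes at 0.1% final parasitemia.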
* = called active by the depositor; i = inactive; ? = inconclusive; · = no result given; [ ] = dose if it differs, or a comment. Unless noted, calls come from the whole dose curve; as a rule, active = well fitted curve in the direction sought with a large enough effect; inconclusive = small, poorly fitted or top-dose-only effect, or another doubt; inactive = no such curve, though single readings can be large; an effect the other way counts as inactive or inconclusive. Potency is the fitted concentration of half-maximal effect.

SMILES	NS1 inh	SARS PLP yeast	HCV inhibitor	AMA1 RON2 block	Pf growth 96h	Pf growth 48h
CC(C)c1nc2cc(C(=O)N(C)Cc3ccc(F)cc3)ccc2o1	-19.9%	-1.4%	6.7%	-6.1%	?	8.8%
COc1ccc(N2CCN(C3CCCN(S(=O)(=O)c4ccc(C)cc4C)C3)CC2)cc1 (stereo unspecified)	8.0%	2.8%	8.91µM*	-7.1%	?	?
CSC1=NCCN1C(=O)Cc1ccc(F)cc1	-1.3%	1.4%	8.5%	12.4%	9.28µM*	·
COC(=O)c1cn(NC(=O)c2cc(OC)cc(OC)c2)c(=O)c2ccccc12	-5.2%	8.5%	-10.2%	16.4%	-23.3%	-8.1%
O=C(/C=C/c1cccc(Cl)c1)NCc1ccccc1	-5.2%	-6.5%	5.9%	14.7%	19.4%	0.0%
CC(C)c1nc2cc(C(=O)N3CCNC(=O)C3c3cccc(F)c3)ccc2o1 (stereo unspecified)	-15.5%	-4.9%	2.7%	-1.5%	5.6%	-10.7%
CCn1c(=O)n(CC)c2cc(S(=O)(=O)N3CCc4ccccc43)ccc21	?	-1.0%	12.6µM*	-14.0%	·	?
O=C(C1=C[C@H](c2csc3ccccc23)C[C@H](OCc2ccc(CO)cc2)O1)N1CCN(Cc2ccc3c(c2)OCO3)CC1	8.8%	-1.2%	8.91µM*	-24.6%	4.15µM*	?
O=C(O)c1ccc(Cl)c(S(=O)(=O)Nc2ccccc2C(=O)Nc2ccc(Cl)cc2)c1	?	5.0%	5.7%	-1.4%	26.9%	35.4%
S=C(NCc1cccs1)Nc1cccc(Cl)c1Cl	5.5%	?	-22.2%	33.7%	-5.6%	24.8%
CCC(C)(C)NC(=O)C(c1ccc(OC)cc1)N(Cc1cccs1)C(=O)CCC(=O)Nc1cc(C)on1 (stereo unspecified)	-6.6%	7.2%	?	-19.7%	3.4%	10.4µM*
CSC(=NC#N)N1CCN(C(c2ccccc2)c2ccccc2)CC1	-39.1%	-4.6%	-22.4%	-4.0%	?	?
COc1ccc(/C=N/NC(=O)c2ccc(N)cc2)cc1Cn1cc([N+](=O)[O-])cn1	·	1.3%	?	-7.1%	11.7µM*	6.8%
CC(C)c1ccc(NC(=O)c2csnn2)cc1	-6.1%	-2.6%	14.1µM*	0.6%	·	184.2%
Cc1ccc(N/C(N)=N/c2nc(C)cc(C)n2)cc1	0.7%	11.8%	10.5%	12.9%	32.7%	?
Nc1ccccc1N=Cc1ccc(-c2cccc(Cl)c2)o1	·	-25.2%	10µM*	0.5%	?	10.4µM*
Clc1ccccc1Nc1nc(-c2cccnc2)cs1	-38.2%	-5.9%	?	-7.9%	36.5%	18.8%
O=S(=O)(c1cccc(Cn2nnc(-c3ccccc3)n2)c1)N1CCOCC1	·	-2.3%	?	-2.1%	·	·
N#Cc1c(F)cccc1NCc1cccnc1	0.4%	-0.4%	?	-27.2%	-14.0%	·
O=C(c1cccc(C(=O)N2CCN(c3ccccc3F)CC2)c1)N1CCN(c2ccccc2F)CC1	-11.8%	3.0%	12.7%	30.7%	-0.5%	13.1µM*
COc1ccc(-n2c(COc3ccc(C)cc3)nnc2SCc2ccc(C#N)cc2)cc1	0.2%	-10.2%	22.4µM*	-6.4%	?	?
C#Cc1ccc([C@H]2C=C(C(=O)N3CCN(Cc4ccccc4)CC3)O[C@@H](OCC)[C@@H]2CCCO)cc1	-12.8%	-0.4%	-8.1%	-2.1%	10.4µM*	?
CC(C)OC(=O)CSc1nnc2c(n1)[nH]c1ccc(F)cc12	·	-2.1%	-26.0%	0.0%	13.1µM*	5.86µM*
CCOC(=O)c1ccc(NC(=S)NCCc2ccc(F)cc2)cc1	-5.0%	-3.0%	11.2µM*	41.2%	8.3%	-4.8%
COc1ccc(NC(=O)Cn2nnc(-c3ccccc3NS(=O)(=O)c3ccc(OC)cc3)n2)cc1	-8.6%	21.8%	11.2µM*	4.7%	6.7%	?
Cc1cc(NC(=O)COn2nnc3ccc(S(C)(=O)=O)cc32)ccc1Br	-63.6%	-8.1%	10µM*	-0.1%	26.4%	-9.9%
C=C1CC2C3C=C(C)C4=CC(=O)CCC4(C)C3CCC2(C)[C@@]1(OC(C)=O)C(C)=O (stereo partly specified)	·	·	·	·	10.7µM*	?
CC(=O)c1cccc(NC(=O)C2CCN(S(=O)(=O)c3ccc(C)cc3)CC2)c1	-18.5%	-17.1%	-12.6%	5.4%	?	-5.6%
N=c1c(C(=O)NCc2ccco2)cc2c(=O)n3ccccc3nc2n1CCc1ccccc1	-3.4%	-5.1%	-23.4%	-8.2%	·	0.928µM*
